Assay results as given in PubChem BioAssay AID1159580 (chemical genetic matrix, 2015).
Among all 5,500 compounds or so, about 2,000 (36%) were called active. Inconclusive results (about 18%) are left out. No stated cut-off is given here; in the data, active means normalized growth mostly below about 0.91 (no sharp cut-off); inconclusive means no clear call, values can overlap the other calls; inactive means mostly above about 0.92. This is one part of the list.

Test: chemical genetic growth profiling, strain panel (AID 1159580);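 further: tested at 20 µM; growth read once vehicle control cultures reached saturation at 30 °C; 1 = growth at the plate median or of vehicle wells; lower values mean less growth of the strain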
Conditions: S. cerevisiae deletion strains, growth OD
[1] = locus YDL101C, strain DUN1, active compounds read low
[2] = locus YHR030C, strain SLT2, active compounds read low

Measured: normalized growth

CCOC(=O)c1ccc2nc(N=CNO)sc2c1
inactive: locus YAR019C, strain CDC15, active compounds read low 0.948 | locus YBL105C, strain PKC1, active compounds read low 0.94 | locus YBR135W, strain CKS1, active compounds read low 0.947 | locus YBR136W, strain MEC1, active compounds read low 0.951 | locus YBR160W, strain CDC28, active compounds read low 0.954 | locus YDL017W, strain CDC7, active compounds read low 0.953 | locus YDL028C, strain MPS1, active compounds read low 0.956 | [1] 0.973 | locus YDL108W, strain KIN28, active compounds read low 0.946 | locus YDL132W, strain cdc53, active compounds read low 0.946 | locus YDL214C, strain PRR2, active compounds read low 0.905 | locus YDR052C, strain DBF4, active compounds read low 0.961 | locus YDR054C, strain cdc34, active compounds read low 0.938 | locus YDR226W, strain ADK1, active compounds read low 0.958 | locus YDR477W, strain SNF1, active compounds read low 0.913 | locus YER123W, strain YCK3, active compounds read low 0.864 | locus YER133W, strain GLC7, active compounds read low 0.888 | locus YFL009W, strain cdc4, active compounds read low 0.938 | locus YFL029C, strain CAK1, active compounds read low 0.951 | locus YFR003C, strain YPI1, active compounds read low 0.951 | locus YFR019W, strain FAB1, active compounds read low 0.909 | locus YFR028C, strain CDC14, active compounds read low 0.967 | locus YGR040W, strain KSS1, active compounds read low 0.919 | locus YGR052W, strain FMP48, active compounds read low 0.983 | locus YGR092W, strain DBF2, active compounds read low 0.771 | [2] 0.961 | locus YHR079C, strain IRE1, active compounds read low 0.964 | locus YHR082C, strain KSP1, active compounds read low 0.986 | locus YHR205W, strain SCH9, active compounds read low 0.886 | locus YIL147C, strain SLN1, active compounds read low 0.945 | locus YJL095W, strain BCK1, active compounds read low 0.977 | locus YJL128C, strain PBS2, active compounds read low 0.94 | locus YJL157C, strain FAR1, active compounds read low 0.881 | locus YJR016C, strain ILV3, active compounds read low 0.948 | locus YJR066W, strain TOR1 (second series), active compounds read low 0.717 | locus YJR066W, strain TOR1, active compounds read low 0.995 | locus YKL048C, strain ELM1, active compounds read low 0.955 | locus YKL067W, strain YNK1, active compounds read low 0.915 | locus YKL101W, strain HSL1, active compounds read low 0.907 | locus YKL193C, strain SDS22, active compounds read low 0.955 | locus YKL203C, strain TOR2, active compounds read low 0.958 | locus YLR113W, strain HOG1, active compounds read low 0.988 | locus YLR133W, strain CKI1, active compounds read low 0.922 | locus YLR403W, strain SFP1, active compounds read low 0.879 | locus YML070W, strain DAK1, active compounds read low 0.892 | locus YMR001C, strain CDC5, active compounds read low 0.951 | locus YMR205C, strain PFK2 (second series), active compounds read low 0.931 | locus YMR277W, strain FCP1, active compounds read low 0.963 | locus YNL006W, strain LST8, active compounds read low 0.945 | locus YNL020C, strain ARK1, active compounds read low 0.911 | locus YNL161W, strain CBK1, active compounds read low 0.951 | locus YNL183C, strain NPR1, active compounds read low 1 | locus YNL207W, strain RIO2, active compounds read low 0.949 | locus YNL222W, strain SSU72, active compounds read low 0.952 | locus YNL307C, strain MCK1 (second series), active compounds read low 0.926 | locus YOL078W, strain AVO1, active compounds read low 0.958 | locus YOL136C, strain PFK27, active compounds read low 0.892 | locus YOR061W, strain CKA2, active compounds read low 0.894 | locus YOR119C, strain RIO1, active compounds read low 0.908 | locus YOR231W, strain MKK1, active compounds read low 0.938 | locus YOR329C, strain SCD5, active compounds read low 0.947 | locus YPL031C, strain PHO85, active compounds read low 0.867 | locus YPL153C, strain RAD53, active compounds read low 0.88 | locus YPL204W, strain HRR25, active compounds read low 0.889 | locus YPL209C, strain IPL1, active compounds read low 0.947 | locus YPL256C, strain CLN2, active compounds read low 1.02 | locus YPR025C, strain CCL1, active compounds read low 0.95 | locus YPR106W, strain ISR1, active compounds read low 0.968 | locus YPR111W, strain DBF20, active compounds read low 0.963 | strain NNK1, active compounds read low 0.96 | strain TSCII, active compounds read low 0.952

Cc1oc(C(C)(C)C)cc1C(=O)Nc1ccc([N+](=O)[O-])cc1
inactive: locus YBR229C, strain ROT2, active compounds read low 0.976 | locus YCL061C, strain MRC1, active compounds read low 0.984 | [1] 1.03 | locus YEL061C, strain CIN8, active compounds read low 0.911 | locus YGR078C, strain PAC10, active compounds read low 0.98 | locus YHR087W, strain rtc3, active compounds read low 0.958 | locus YJR043C, strain POL32, active compounds read low 0.966 | locus YJR075W, strain HOC1, active compounds read low 0.974 | locus YLR058C, strain SHM2 (second series), active compounds read low 0.992 | locus YLR085C, strain ARP6, active compounds read low 0.813 | locus YML094W, strain GIM5, active compounds read low 0.873 | locus YMR219W, strain ESC1, active compounds read low 0.997 | locus YMR263W, strain SAP30, active compounds read low 0.943 | locus YMR307W, strain GAS1, active compounds read low 0.752 | locus YNL153C, strain GIM3, active compounds read low 0.998 | locus YNL322C, strain KRE1, active compounds read low 0.996 | locus YOL006C, strain TOP1, active compounds read low 0.88 | locus YPL241C, strain CIN2, active compounds read low 0.997
active: locus YAL013W, strain DEP1, active compounds read low 0.903 | locus YDR150W, strain NUM1, active compounds read low 0.786 | [2] 0.584 | locus YLR039C, strain RIC1, active compounds read low 0.678 | locus YLR262C, strain YPT6, active compounds read low 0.786 | locus YNL298W, strain CLA4 (second series), active compounds read low 0.788 | locus YNR030W, strain Alg12, active compounds read low 0.816 | locus YPL055C, strain LGE1, active compounds read low 0.688 | locus YPR135W, strain CTF4, active compounds read low 0.484
